From PubChem BioAssay AID588855 (National Center for Advancing Translational Sciences (NCATS), 2011)
Screen size: about 410,000 compounds; about 5,000 (1.2%) were called active. Inconclusive results (about 13%) are left out. Many of the other results were omitted from the sample, so actives are more common in it than they were. Values without a mark were called inactive. Calls follow the shape of the dose curve; as a rule, active = well fitted inhibition curve with a large enough effect; inconclusive = small, poorly fitted or top-dose-only effect; inactive = no such curve, though single readings can be large or run the other way.

assay: qHTS for Inhibitors of TGF-b; conditions: HepG2 CAGA-GFP TGF-b/SMAD3 reporter, GFP fluorescence, 18 h, TGF-beta stimulated, 500 pg/mL final; series mostly up to 46.1 µM; activity, negative = inhibition: at the top concentration; also: nearly all actives have a fitted effect of over 65% in size
From the text: TGF-b is a main component in the TGF-b signaling pathway which plays diverse roles in cellular and development pathways. TGF-b is the mediated by the transcription factors Smads. Although the Smad-dependent pathway is the primary canonical TGF-b signaling node, TGF-b1 can also activate alternative signaling pathways, including those involving MAPK (ERK, JNK and p38). This interaction may mediate or enhance Smad-dependent responses, or can exert Smad-independent effects. The complexity of this signaling cascade allows the TGF-b superfamily to perform unique, overlapping or redundant functions. We believe that targeting the TGF-beta pathway at the Smad-transcription factor level may eliminate the consequences of disrupting the entire pathway and offer specificity without affecting other signaling pathways. Smad3 is the primary transducer of TGF-b's signals and Smad3 regulates many functions attributed to TGF-b signaling. We hypothesize that Smad3 inhibitors will selectively eliminate Smad3-specific TGF-beta signals without undesired off-target effects. We aim to identify Smad3-small molecule antagonists using a quantitative high throughput screening (qHTS) approach.
A high-throughput assay was developed to screen the NIH Molecular Libraries Small Molecule Repository (MLSMR). This is a cell based assay, where TGF-b is tagged with GFP. A counterscreen is run that looks at cytotoxicity (please see summary AID).
MH087449NIH Chemical Genomics Center [NCGC]
NIH Molecular Libraries Probe Centers Network [MLPCN]
Assay Submitter (PI): Sushil Rane, National Institute of […]
Suspensions of trypsinized HEPG2 CAGA-GFP cells were dispensed into white, tissue culture-treated, solid 1536-well plates at 5uL/well (1000 cells/well final concentration) in DMEM medium supplemented with 1% FBS. Plates were incubated at 37 degrees C for 2 hours, after which 23 nL of compounds or DMSO were delivered to each well using a pin tool. One uL of recombinant TGF-beta in DMEM (1% FBS) was then dispensed (500 pg/mL final concentration), and plates were incubated at 37 degrees C for 18 hours. The plates were measured on an Acumen eX3 Explorer plate reader for GFP fluorescence (ex488/em500-530). GFP values were calculated by determining the mean GFP fluorescence of individual cells, and compiling these values for each well to determine a total well GFP signal. The %Activity was determined from the corrected fluorescence values. A titration of the known TGF-B inhibitor SB431542 was included to monitor plate performance, while unstimulated HEPG2 (-TGF-B) control wells were used to normalize %Activity of identified inhibitors; unstimulated wells corresponded to 100%Activity (full inhibition), while stimulated cell controls (+DMSO) were used to normalize 0%Activity (no inhibition).
Concentration-response curves were fitted to the signals arising from the resulting fluorescence. The concentration-effect curves were then classified based on curve quality (r2), response magnitude and degree of measured activity, and compounds were subsequently categorized based on their curve class.
Potency is read from the fitted curve at half-maximal effect.

Structure (SMILES)	activity, negative = inhibition [%]	Potency
S=C(NCc1ccc(Cl)cc1)NC12CC3CC(CC(C3)C1)C2		11.2 µM (active)
O=C(Nc1ccccn1)C1CCN(S(=O)(=O)c2ccccc2)CC1	11.5	
COc1ccc(/C=C/c2ccnc3ccccc23)cc1OC	-22.7	
Clc1ccc(Nc2nc(-c3cccs3)cs2)nc1		11.2 µM (active)
COc1ccc2c(C(=O)c3ccc(C)cc3)n(CCC(N)=O)[n+]([O-])c2c1	-22.6	
CCC1=Nc2cc(C(=O)NCCCN3CCOCC3)ccc2Sc2ccc(Br)cc21	-10.2	
CC(=O)Nc1ccc(C=CC(=O)c2ccc([N+](=O)[O-])cc2)cc1	-0.532	
COC(c1ccccc1)(c1ccccc1)C(Oc1nc(C)cc(C)n1)C(=O)O (stereo not given)	16.7	
COc1ccc(CNC(=O)Cn2nnc(-c3ccccc3F)n2)cc1	-2.89	
Cc1ccc(NC(=O)CN2C(=O)CC(C)Sc3ccccc32)c(C)c1 (stereo not given)	18.1	
COC(=O)c1cc(C(=O)N(Cc2ccccc2)c2ccccn2)cc([N+](=O)[O-])c1	6.92	
Cc1nnc(NCc2ccccc2)c2c1nnn2Cc1ccc(F)cc1	5.18	
CCCCCCCCNS(=O)(=O)CCNC1CCCCC1		17.8 µM (active)
COc1ccc(CCNC(=O)C(=O)NCC(c2ccco2)S(=O)(=O)c2cccs2)cc1OC (stereo not given)	1.36	
Cc1ccc(Cn2cnc3c(cnn3C(C)(C)C)c2=O)c(F)c1	-14.2	
OCCNc1nc(Nc2ccc(Cl)c(Cl)c2)nc2ccccc12		11.2 µM (active)
Cc1ccc(CN2CCC(CNC(=O)c3cnn(-c4ccccc4Cl)c3C3CCN(C(=O)OC(C)(C)C)CC3)CC2)cc1		15.8 µM (active)
CCC(=O)Nc1ccc(Nc2nc(Cl)nc(Nc3ccc(NC(=O)CC)cc3)n2)cc1	23.4	
COCCNC(=O)c1ccc2c(c1)N=C(C)c1cc(C)ccc1S2		2 µM (active)
CCOC(=O)c1[nH]c2ccccc2c1N=C(C)N(CC)CC	-13.3	
Cc1c(CNC(C)c2ccccc2)c(C(=O)O)c(C)n1Cc1c(F)cccc1Cl (stereo not given)	1.13	
CCOC(=O)c1c(NC(=O)c2ccc(S(=O)(=O)N3CCCC(C)C3)cc2)sc2c1CCN(C(C)C)C2 (stereo not given)	-0.37	
Cc1ccc(S(=O)(=O)N2CCN(CC(=O)N/N=C/c3ccc(Br)s3)CC2)cc1	0	
CC(=O)c1ccc(N2CCN(C3C(=O)c4ccccc4N3C(C)=O)CC2)cc1 (stereo not given)	0	
COc1cccc(CNc2nccn(-c3ccc(OC)c(OC)c3)c2=O)c1	1.79	

Structure (SMILES)	activity, negative = inhibition [%]	Potency
CCc1ccc(NC(=O)c2cc(S(=O)(=O)N3CCCC(C)C3)cn2C)cc1 (stereo not given)	-6.75	
CCc1ccc(NC(=O)c2nn(-c3ccc(C)cc3)c(=O)n(C)c2=O)cc1	-14.4	
COc1cccc(CNC(=O)C(NS(=O)(=O)c2ccc3nc(C)sc3c2)C(C)C)c1 (stereo not given)	-0.357	
O=C(CSc1nc(Nc2ccc(F)c(F)c2)c2ccccc2n1)c1ccc(Cl)cc1	0	
COc1ccc(CNc2nc(-c3ccc(Cl)cc3)nn2S(=O)(=O)c2ccc(C)cc2)cc1	-14.6	
CCOC(=O)c1ccccc1NC(=O)c1sc2nc(-c3ccc(F)cc3)cn2c1C	-6.41	
CC(C)(C)SCCNC(=O)c1cccc([N+](=O)[O-])c1	9.19	
CC(C)CC[n+]1ccn(C2=C([O-])c3ccccc3C(=O)/C2=N\S(=O)(=O)c2ccccc2)c1		3.16 µM (active)
O=C(CCn1ccc2cc(S(=O)(=O)N3CCCC3)ccc21)NCc1cccc(Cl)c1	-17.6	
Cc1noc(C)c1COc1ccc(C(=O)NCCOc2ccccc2)cc1	-6.19	
COc1cccc(CNC(=O)c2cccnc2Sc2ccc(Cl)cc2)c1	0	
O=C(NC1CC(=O)N(c2ccc(F)cc2)C1)C1CCCCC1 (stereo not given)	7.27	
Cc1cc(C)cc(NC(=S)NCCc2c[nH]c3ccccc23)c1	-25.4	
CCNS(=O)(=O)c1ccc(NC(=O)Nc2cccc(C(F)(F)F)c2)cc1		12.6 µM (active)
COc1ccc(-c2cnc(SCCNC(=O)c3ccc4c(c3)OCO4)[nH]2)cc1	-2.86	
Cc1ccc(N2CC(C(=O)Nc3ccc(N(C)C)cc3)CC2=O)cc1Cl (stereo not given)	0.536	
Cc1cccc(NC(=O)c2nc(S(=O)(=O)Cc3ccccc3)ncc2Cl)c1		3.98 µM (active)
CCOc1cc(C2C(C(=O)c3ccco3)=C(O)C(=O)N2Cc2ccccc2)ccc1O (stereo not given)	-23	
CN(C)c1cccc2ccccc12	-13.9	
OCC(O)C(O)C(O)C(O)C=Nc1ccc(/C=C/c2ccnc3ccccc23)cc1 (stereo not given)	-10.4	
S=C(Nc1ccc(Br)cc1)NC1CCN(Cc2ccccc2)CC1		10 µM (active)
CC1CC(C)CN(c2oc(-c3ccc(OCc4ccc(Cl)cc4)cc3)nc2C#N)C1 (stereo not given)	-2.03	
CCCn1c(C(C)Nc2nc(-c3ccc(C)cc3)cs2)nc2cc(Cl)c(N3CCCCC3)cc21 (stereo not given)	-1.73	
COc1ccccc1NC(=O)c1cc(Cl)nnc1Cl	2.59	
COc1ccc2oc(=O)c(-c3cn4c(n3)sc3cc(OC)ccc34)cc2c1	5.81	
